Results from PubChem BioAssay.
A number with no mark means an inactive call. The source made the active and inactive calls. No stated cut-off is given here; in the data, active means fold change permeability below about 0.7 or above about 1.3; inactive means in between.

Test: modulators of brain endothelial barrier permeability, primary screen, cell-based, FITC-avidin fluorescence, HTS (AID 1963498); further: test concentration not given here
Conditions: actives lie on both sides
With CN1CCN2c3ccccc3Cc3ccccc3C2C1 (centres undefined) the fold change permeability was 1.1.
In the case of O=[N+]([O-])c1ccc(CNc2nc(NCc3cccc(C(F)(F)F)c3)nc3nc[nH]c23)cc1, the fold change permeability is reported as 1.3 (active).
CN1C2CCC1CC(OC(=O)C(O)c1ccccc1)C2 (centres undefined) gave a fold change permeability of 1.1.
Work on CCc1ccc(OCC(=O)Nc2ccc(F)c([N+](=O)[O-])c2)cc1 yielded a fold change permeability of 1.1.
Compound C[C@@]12C(=O)OC(=O)[C@]1(C)[C@H]1CC[C@@H]2O1 has a fold change permeability of 1.1.
In the case of C[C@@H](CN1CCC(Cc2ccccc2)CC1)[C@@H](O)c1ccc(O)cc1, the fold change permeability is reported as 1.3 (active).
Compound N[C@H](C(=O)O)[C@H](Cc1ccccc1)C(=O)O has a fold change permeability of 1.2.
In the case of COc1cc(C(=O)OCCCN2CCCN(CCCOC(=O)c3cc(OC)c(OC)c(OC)c3)CC2)cc(OC)c1OC, the fold change permeability is reported as 1.5 (active).
N[C@@H](COP(=O)(O)O)C(=O)O showed a fold change permeability of 1.
In the case of CC(C)NCC(O)COc1ccc(CCOCC2CC2)cc1 (centres undefined), the fold change permeability is reported as 1.2.
For CC1(C)OC(=O)C(c2cccc(F)c2)=C1c1ccc(S(C)(=O)=O)cc1, the fold change permeability was 0.9.
O=C1CCCC(=O)C1C(=O)c1ccc(C(F)(F)F)cc1[N+](=O)[O-] showed a fold change permeability of 0.9.
COCCOC(=O)C1=C(C)NC(C)=C(C(=O)OC/C=C/c2ccccc2)C1c1cccc([N+](=O)[O-])c1 (centres undefined) showed a fold change permeability of 1.2.
With C=C1C(=O)O[C@@H]2[C@H]3O[C@]3(C)CC/C=C(\C)CC[C@@H]12 the fold change permeability was 1.3 (active).
With CCOC(=O)Nc1ccc(NCc2ccc(F)cc2)nc1N the fold change permeability was 1.6 (active).
For Nc1nc2[nH]c(=O)cnc2c(=O)[nH]1, the fold change permeability was 1.4 (active).
In the case of OC[C@H]1O[C@H]([S-])[C@H](O)[C@@H](O)[C@@H]1O.[Au+], the fold change permeability is reported as 1.5 (active).
For CC(=O)O[C@H]1Cc2ccccc2N(C(N)=O)c2ccccc21, the fold change permeability was 1.8 (active).
Fc1ccc(NC(=S)NCCCn2ccnc2)c(F)c1 showed a fold change permeability of 0.9.
N[C@@H](Cc1cc(CP(=O)(O)O)cc(-c2ccccc2Cl)c1)C(=O)O gave a fold change permeability of 0.9.
NC(N)=N/N=C/c1c(Cl)cccc1Cl showed a fold change permeability of 1.
In the case of OCCN1CCN(CCCN2c3ccccc3Sc3ccc(C(F)(F)F)cc32)CC1, the fold change permeability is reported as 1.4 (active).
For C#CCn1c(=O)c2c(ncn2C)n(C)c1=O, the fold change permeability was 0.9.
With CC(C)(C=O)Cc1cc(C(C)(C)C)c(O)c(C(C)(C)C)c1 the fold change permeability was 1.2.
In the case of O=C(O)c1cc(=O)c2c(Cl)cc(Cl)cc2[nH]1, the fold change permeability is reported as 1.1.
N[C@@H](Cc1ccc(O)c(O)c1)C(=O)O showed a fold change permeability of 0.8.
For N#Cc1cc([N+](=O)[O-])c2sc(C(N)=O)[n+]([O-])c2c1, the fold change permeability was 1.3 (active).
With O=C(c1ccc(OCCCc2cnc[nH]2)cc1)C1CC1 the fold change permeability was 1.
In the case of O=c1[nH]c2ccccc2c2ccccc12, the fold change permeability is reported as 1.
Work on Cc1scc2c1N(C(=O)CN1CCN(C)CC1)c1ccccc1NC2=O yielded a fold change permeability of 0.8.
Compound CCCCNc1cc(C(=O)O)cc(S(N)(=O)=O)c1Oc1ccccc1 has a fold change permeability of 1.
Work on Oc1cc(O)c2c(c1)O[C@H](c1ccc(O)c(O)c1)[C@@H](O)C2 yielded a fold change permeability of 0.8.
For CC(=O)[C@]1(O)Cc2c(O)c3c(c(O)c2[C@@H](O[C@H]2C[C@H](N)[C@H](O)[C@H](C)O2)C1)C(=O)c1ccccc1C3=O, the fold change permeability was 3.4 (active).
Compound CC(=O)c1ccc(S(=O)(=O)NC(=O)NC2CCCCC2)cc1 has a fold change permeability of 1.1.
Compound Nc1c(C(=O)Nc2c(F)cc(F)cc2Br)sc2nc3c(cc12)CCC3 has a fold change permeability of 0.9.
With N#Cc1ccc(-c2csc(NN=C3CCCC3)n2)cc1 the fold change permeability was 1.7 (active).
With COc1cc(C[C@H](C)[C@H](C)Cc2ccc3c(c2)OCO3)ccc1O the fold change permeability was 1.7 (active).
CCN(CC)CCOC(=O)c1cc(Cl)c(N)cc1OC gave a fold change permeability of 1.1.
In the case of Cc1cc(C)c(S(=O)(=O)N(CCc2cccc(Br)c2)Cc2ccc(-c3cccc(S(C)(=O)=O)c3)cc2)c(C)c1, the fold change permeability is reported as 1.8 (active).
